Legend:
Test in all cases: PBM binding z-score (relative to random genomic background probes); higher = stronger binding; sequences stand for … in GC…GCGATTGACAGCGTAGAATGAAGG
[1] = test system: FXR:RXRa (NR concentration 270 nM, RXRa partner concentration 90 nM)
Outline: (§1)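 Each nuclear receptor dimer, without ligand, was incubated for 1 h on custom Agilent 4×180K protein-binding microarrays. Binding was detected with antibodies against each partner (one per run), and scanned fluorescence was regression-normalized. The binding z-scores are referenced to random human genomic background probes.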

[2] = test system: LXRa:RXRa (NR concentration 270 nM, RXRa partner concentration 90 nM)
Outline: as §1

[3] = test system: LXRa homodimer (NR concentration 270 nM)
Outline: as §1

[4] = test system: LXRb:RXRa (NR concentration 270 nM, RXRa partner concentration 90 nM)
Outline: as §1

[5] = test system: LXRb homodimer (NR concentration 270 nM)
Outline: as §1

[6] = test system: PPARa:RXRa (NR concentration 270 nM, RXRa partner concentration 90 nM)
Outline: as §1

[7] = test system: PPARg:RXRa (NR concentration 180 nM, RXRa partner concentration 90 nM)
Outline: as §1

[8] = test system: PPARg:RXRa 270nM:90nM, anti-RXR (NR concentration 270 nM, RXRa partner concentration 90 nM)
Outline: as §1

[9] = test system: PPARg:RXRa 30nM:10nM, anti-RXR (NR concentration 30 nM, RXRa partner concentration 10 nM)
Outline: as §1

[10] = test system: PPARg:RXRa 90nM:30nM, anti-RXR (NR concentration 90 nM, RXRa partner concentration 30 nM)
Outline: as §1

[11] = test system: PPARg:RXRa DBDmut IVT, anti-RXR (DBD mutation: RXRa K156A/R161A, NR concentration 270 nM, RXRa partner concentration 90 nM)
Outline: as §1

[12] = test system: PPARg:RXRa IVT, anti-PPARg (NR concentration 270 nM, RXRa partner concentration 90 nM)
Outline: as §1

[13] = test system: PPARg DBDmut:RXRa IVT, anti-PPARg (DBD mutation: PPARg1 K132A/R137A, NR concentration 270 nM, RXRa partner concentration 90 nM)
Outline: as §1

[14] = test system: PPARg DBDmut IVT, anti-PPARg (DBD mutation: PPARg1 K132A/R137A, NR concentration 270 nM)
Outline: as §1

[15] = test system: PPARg homodimer (NR concentration 180 nM)
Outline: as §1

[16] = test system: PXR:RXRa (NR concentration 270 nM, RXRa partner concentration 90 nM)
Outline: as §1

[17] = test system: PXR homodimer (NR concentration 270 nM)
Outline: as §1

[18] = test system: RARa:RXR (NR concentration 270 nM, RXRa partner concentration 90 nM)
Outline: as §1

[19] = test system: RARa homodimer (NR concentration 270 nM)
Outline: as §1

[20] = test system: RARb:RXRa (NR concentration 270 nM, RXRa partner concentration 90 nM)
Outline: as §1

Row | Sequence | PBM binding z-score [1] | PBM binding z-score [2] | PBM binding z-score [3] | PBM binding z-score [4] | PBM binding z-score [5] | PBM binding z-score [6] | PBM binding z-score [7] | PBM binding z-score [8] | PBM binding z-score [9] | PBM binding z-score [10] | PBM binding z-score [11] | PBM binding z-score [12] | PBM binding z-score [13] | PBM binding z-score [14] | PBM binding z-score [15] | PBM binding z-score [16] | PBM binding z-score [17] | PBM binding z-score [18] | PBM binding z-score [19] | PBM binding z-score [20]
1 | CCAGACAGGTGAGTAGGTAACTCAGCCTCGATTA | 0.327 | 0.14 | 0.0547 | -0.023 | -0.401 | 0.695 | 0.545 | 0.565 | -0.111 | 0.0174 | 2.01 | 1.66 | -0.259 | -0.369 | 1.08 | -0.277 | -0.0681 | 0.388 | 0.546 | 0.279
2 | CCTTACGGGTCACGAGTTTATAGCACGACGAGCG | 6.13 | 3.82 | 0.393 | 3.41 | 0.252 | 5.25 | 5.99 | 5.87 | 2.81 | 4.64 | 4.46 | 5.06 | 0.736 | 0.94 | 2.53 | 4.8 | 2 | 4.85 | 0.68 | 4.27
3 | CCTACTGGGCCATCACGTCATTGATATCAACGTT | -0.11 | -0.114 | -0.158 | 0.0401 | -0.225 | 0.509 | 0.963 | 1.09 | 0.356 | 0.648 | 4.36 | 3.56 | 0.399 | 0.151 | 0.3 | -0.248 | 0.0325 | 0.0611 | -0.31 | 0.25
4 | ATAGGTAGGTTATCGGGTCATTCAGTTTGCGCAT | 3.2 | 3.22 | 1.93 | 3.17 | 1.52 | 3.82 | 4.18 | 4.48 | 1.91 | 3.81 | 4.9 | 5.09 | 1.49 | 1.46 | 2.74 | 3.9 | 7.44 | 3.76 | 2.57 | 2.62
5 | TCTCGGCGGACACGAAAGGTCAGAGCTCGACATC | 1.93 | 3.18 | 2.3 | 2.79 | -0.427 | 2.94 | 0.571 | 1.69 | 1.42 | 1.53 | 1.12 | 0.541 | -0.347 | -0.845 | 1.83 | 3.15 | -0.247 | 3.71 | 0.345 | 3.56
6 | ATCGAAAGGTCGAAGGTGAGTGTACCCACCCGAA | 4.5 | 3.39 | 0.164 | 2.8 | 0.755 | 4.8 | 4.86 | 4.69 | 2.15 | 3.8 | -0.0432 | 2.32 | 1.7 | 0.661 | 1.79 | 3.07 | 0.136 | 4.01 | -0.116 | 3.86
7 | AGAATGAAGTTACCAAAGATCAGGGAAACGCTTG | -0.327 | 0.631 | -0.337 | -0.292 | -0.771 | -0.153 | 0.523 | 0.0888 | 0.0872 | 0.08 | -0.595 | -0.423 | 0.443 | 0.266 | -0.127 | -0.206 | -0.375 | -0.000481 | -0.214 | -0.335
8 | TGAATGGGGTTAAAGATCAGGGAACGTGGCGTCG | 5.11 | 3.48 | 0.361 | 4.01 | 3.3 | 5.61 | 6.88 | 7.24 | 5.21 | 7.51 | 2.89 | 3.96 | 1.84 | 2.48 | 2.38 | 3.45 | 1.64 | 5 | 1.66 | 2.43
9 | GCTCGGAGGACATGGTCAGAGCTTTGTCCGTAGA | -0.823 | -0.697 | -0.873 | -1.01 | -1.56 | -0.666 | -0.763 | -0.775 | -1.35 | -1.09 | -0.304 | -0.659 | -2.23 | -2.05 | -2.26 | -0.77 | -0.911 | -0.833 | -1.56 | 0.679
10 | CCTACTGGGCCATTCAGAGGTAATTGATCATATG | -0.331 | -0.32 | -0.381 | -0.312 | -0.992 | 0.524 | 0.262 | 0.25 | -0.481 | -0.189 | 3.91 | 3.26 | -0.325 | -0.711 | -0.319 | -0.537 | -0.389 | -0.179 | -0.252 | 0.178
11 | CCTACTTGGCCAAGGTCATTGATCAGTCAAAGCA | 3.65 | 4.26 | 1.93 | 3.87 | 1.21 | 4 | 1.27 | 2.15 | 0.389 | 1.41 | 1.37 | 2.08 | -0.0462 | -0.266 | 2.44 | 3.9 | 1.45 | 3.57 | 1.49 | 3.49
12 | GATACAGGGTCAGCTAGAGGCCACAGTATGGAAA | 4.67 | 3.33 | -0.234 | 2.65 | -0.958 | 4.64 | 4.12 | 3.58 | 1.09 | 2.68 | 1.47 | 2.57 | 0.921 | 0.377 | 2.57 | 3.94 | -0.253 | 5.22 | 0.785 | 4.2
13 | ATCTCTAGGTAACCAAGTTCAATGAATGCCGAAC | 0.814 | 1.63 | 1.7 | 1.34 | 1.25 | 1.76 | 1.26 | 1.15 | 0.497 | 0.824 | 3.3 | 3.19 | 0.675 | 1.22 | 1.22 | 2.72 | 3.6 | 1.33 | 1.18 | 1.43
14 | CCTACTGGGCCACGAAAGGTCATTGCTTCAGTGA | 3.92 | 5.22 | 5.24 | 4.45 | 0.134 | 4.62 | 4.49 | 4.91 | 2.15 | 4.17 | 5.37 | 5.7 | 1.88 | 1.06 | 3.27 | 5.56 | 2.05 | 5.35 | 1.56 | 3.94

— the supplement of paper PMC6555819
